Among all 290,000 compounds or so, about 3,000 (1%) were called active. What follows is part of a selection rich in actives, with near analogues and random picks from the rest. Values without a mark were called inactive. Rule as the data show it: active = inhibition mostly above about 36% (no sharp cut-off); inactive = mostly below about 34%.
Assay: NOD1 signaling inhibitors, primary screen, cell-based, luminescence, uHTS (AID 1578);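 also: HEK-293T reporter cells stimulated with the NOD1 agonist gamma-tri-DAP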
Conditions: NOD1-driven NF-kB luciferase reporter cells, at 4 µM, active compounds read high

First: Cc1ccc(C(=O)Nc2nc(C)c(C)s2)o1
Second: COC(=O)c1sc(NC(=S)NC(=O)c2cccc(Br)c2)nc1C
The inhibition of the first is lower: -44.9% for the first, 25.2% for the second.

Compared with O=C(N/N=C/c1ccc(Cl)cc1)c1sccc1OCc1ccc(F)cc1, COc1ccc(N(C(C)C(=O)N/N=C/c2ccc(OC(C)C)cc2)S(C)(=O)=O)cc1 (centres undefined) is higher in inhibition: -25.8% for the first, 14.7% for the second.

Compared with C=CCOc1ccc(C(=O)/C=C2/C(=O)Nc3ccccc32)cc1, C=CCOc1cccc(C(=O)/C=C2/C(=O)Nc3ccccc32)c1 is lower in inhibition: 1.1% for the first, -3.7% for the second.

First: Cc1cc(NC(=O)CCC(=O)N(CC(=O)NC2CCCC2)c2cccc(F)c2)no1
Second: Cc1ncoc1C(=O)N1CCCC(CCC(=O)NCc2ccc(F)c(F)c2)C1 (centres undefined)
The inhibition of the first is higher: -29.1% for the first, -31.1% for the second.

Compared with O=C(Nc1ccccn1)c1ccc(Br)c(S(=O)(=O)N2CCCC2)c1, O=C(Nc1ccccn1)c1ccc(Br)c(S(=O)(=O)N2CCCCC2)c1 is higher in inhibition: -39% for the first, -25.4% for the second.

Going from CC(C)(C)c1ccc(C(=O)NC(=S)NCc2ccco2)cc1 to CC(C)C(=O)Nc1ccc(C(=O)NCc2cccnc2)cc1, the inhibition falls from -11% to -35.1%.

Compared with N=c1c2c(n(Cc3ccc(F)cc3)c3c1CCC3)CCCC2, N=c1c2c(n(Cc3ccc(Br)cc3)c3c1CCC3)CCCC2 is higher in inhibition: 22.1% for the first, 39% for the second.

Going from NC(=O)c1ccccc1NC(=O)Cc1cccs1 to O=C(NCc1ccccc1)c1ccco1, the inhibition falls from -10.4% to -12.3%.

First: O=CNCc1nc2ccccc2n1CCCc1ccccc1
Second: O=CNCCc1nc2ccccc2n1CCc1ccccc1
The inhibition of the first is lower: -1.8% for the first, 15% for the second.

First: CNc1ccc(Cl)nn1
Second: O=C(Nc1ccccc1-c1nnc(SCc2ccc(Cl)cc2)o1)c1ccccc1
The inhibition of the first is lower: -42.7% for the first, 5.6% for the second.

First: CC1(C)C(=O)CC[C@]2(C)C3C(=O)C=C4[C@H]5C[C@@](C)(C(=O)O)CC[C@]5(C)CC[C@]4(C)[C@]3(C)CC[C@@H]12 (some centres undefined)
Second: C=C(C)[C@@H]1CCC2(C(=O)O)CC[C@]3(C)[C@H](CC[C@@H]4[C@@]5(C)CCC(=O)C(C)(C)[C@@H]5CC[C@]43C)[C@@H]12 (some centres undefined)
The inhibition of the first is lower: -7.3% for the first, 48.4% for the second.

First: O=C(CSCCSCC(=O)c1ccco1)c1ccco1
Second: Cc1cc(SCC(N)=O)nc(SCC(=O)c2ccccc2)n1
The inhibition of the first is lower: -26.9% for the first, 28.1% for the second.

Compared with CNC(=O)CSc1nc2cc(S(=O)(=O)Nc3ccc(OC)cc3)ccc2o1, COc1ccc(NS(=O)(=O)c2ccc3oc(SC)nc3c2)cc1 is lower in inhibition: -1.2% for the first, -2.9% for the second.

First: CCCN=C(C)c1c(-c2ccccc2)[nH]n(-c2nc3ccccc3s2)c1=O
Second: COC(=O)Cc1[nH]n(-c2nc3ccccc3s2)c(=O)c1C(C)=Nc1ccc(Cl)cc1
The inhibition of the first is higher: 7.3% for the first, 1% for the second.

First: COC(=O)Cc1[nH]n(-c2nc3ccccc3s2)c(=O)c1C(C)=O
Second: COC(=O)CC1=NN(c2nc3ccccc3s2)C(=O)/C1=C/N(C)C
The inhibition of the first is higher: -16.2% for the first, -19.7% for the second.

Going from O=C(CCN1C(=O)c2ccccc2C1=O)OCN1C(=O)c2ccccc2C1=O to O=C(Cc1ccccc1F)OCN1C(=O)c2ccccc2C1=O, the inhibition falls from 11.2% to -15.6%.

First: O=c1cc(N2CCN(c3ccc(F)cc3)CC2)[nH]c(=O)n1Cc1ccc(F)cc1
Second: CN(CC1CCN(CCc2cccc(C(F)(F)F)c2)CC1)C(=O)c1ccc(F)cc1
The inhibition of the first is lower: -13% for the first, 18.5% for the second.

Going from CC1=NNC(=O)/C1=C\c1cn(-c2ccccc2)nc1-c1ccc(Cl)cc1 to CC1=NNC(=O)/C1=C\c1cn(-c2ccccc2)nc1-c1ccc(F)cc1, the inhibition rises from -47.4% to -39.1%.

Going from COc1ccc(NC(=O)CC(C(=O)O)N2CCCCC2)cc1 (centres undefined) to Cc1ccc(NC(=O)CCN2CCN(C)CC2)cc1, the inhibition rises from 2.5% to 24.4%.

First: Cc1cc(/C=N/Nc2nc(N)ncc2[N+](=O)[O-])c(C)n1-c1cccc(C(F)(F)F)c1
Second: Cc1cc(/C=N/Nc2ccc([N+](=O)[O-])cn2)c(C)n1-c1ccccc1
The inhibition of the first is higher: -14.7% for the first, -31.3% for the second.

First: COc1cccc(/C=N/Nc2ncnc(N)c2[N+](=O)[O-])c1OC
Second: Cc1ccccc1-n1c(C)cc(/C=N/Nc2ccc([N+](=O)[O-])cn2)c1C
The inhibition of the first is higher: 53.3% for the first, -119% for the second.

Going from O=C(CCN1C(=O)/C(=C/c2ccccc2)SC1=S)NNC(=O)c1ccncc1 to Cc1c(NC(=O)Nc2cccc(C#N)c2)c(=O)n(-c2ccccc2)n1C, the inhibition rises from -47.5% to -8.2%.

Compared with O=C1CC(c2ccc(F)cc2)C2=C(CCCC2=O)N1 (centres undefined), Fc1ccc(CSc2ncnc3nc[nH]c23)cc1 is lower in inhibition: -5.5% for the first, -14.8% for the second.

First: CCc1cc2c(=O)n(Cc3ccccc3)c(SC3CCOC3=O)nc2s1 (centres undefined)
Second: CC(C)Oc1ccc(Cc2n[nH]c(=S)n2Cc2ccccc2)cc1Cl
The inhibition of the first is higher: -29.3% for the first, -44.3% for the second.

First: COc1ccc(CCN2C(=NC(=O)C(C)C)SC3CS(=O)(=O)CC32)cc1OC (centres undefined)
Second: COc1ccccc1OCc1n[nH]c(=S)n1Cc1ccccc1
The inhibition of the first is higher: -10.6% for the first, -18.7% for the second.

First: CCCCS(=O)(=O)/C=C/[C@H]1[C@H](S(=O)(=O)CCCC)[C@H]2C=C[C@@H]1C2
Second: CCCCS(=O)(=O)/C=C\C1C2C=CC(C2)C1S(=O)(=O)CCCC (centres undefined)
The inhibition of the first is lower: -23.6% for the first, 6.2% for the second.

First: Cc1cc(C)nc(NC2=NCC(=O)N2CCc2c[nH]c3ccccc23)n1
Second: Cc1cc(C)c(C#N)c(SCc2nnc(-c3ccccc3[N+](=O)[O-])o2)n1
The inhibition of the first is higher: -8.6% for the first, -26% for the second.

Going from CN(Cc1ccccc1F)c1nc(-c2cccnc2)nc2ccccc12 to COc1cccc(CN(C)c2nc(-c3cccs3)nc3ccccc23)c1, the inhibition falls from 25.5% to 7.9%.

Going from COc1ccc(CC(=O)OCN2C(=O)c3ccccc3C2=O)cc1 to COc1ccc(NC(=O)c2ccc(S(=O)(=O)N(C)C)cc2)cc1, the inhibition falls from 0.1% to -41.1%.

First: O=c1c2cnn(-c3ccccc3)c2nc(-c2cccs2)n1-c1cccc(Cl)c1
Second: Cc1ccc(C(=O)CSc2cc(C)nc(SCC(=O)c3ccccc3)n2)cc1
The inhibition of the first is lower: -3.1% for the first, 61.4% for the second.

Going from CN(C)c1ccc(/C=C/c2cc[n+](C)cc2)cc1 to CN(C)c1ccc(/C=C/c2cccc[n+]2[O-])cc1, the inhibition falls from 25% to 2.7%.

Compared with CC(=O)/C(C(=N)N1CCN(c2cccc(Cl)c2)CC1)=C(\C)O, Cc1ccc(S(=O)(=O)N2CCN(C(=O)CSC3CCCC3)CC2)c(C)c1 is lower in inhibition: 24.8% for the first, -8.8% for the second.

Going from O=[N+]([O-])c1cc([N+](=O)[O-])c(Oc2c(Cl)cccc2Cl)cc1NN1CCCCC1 to O=[N+]([O-])c1cc([N+](=O)[O-])c(Oc2cccnc2Br)cc1NN1CCCCC1, the inhibition rises from -4.9% to 5.9%.

Going from O=C(O)c1ccc(S(=O)(=O)NCC2CCCCC2)cc1 to O=C(Cn1c(=O)oc2cc(S(=O)(=O)N3CCCC3)ccc21)N1CCN(c2ccccn2)CC1, the inhibition rises from -9.7% to -8%.

Going from O=C(NCC1COc2ccccc2O1)C1CCCN(S(=O)(=O)c2cccc3cccnc23)C1 (centres undefined) to COc1ccc(NC(=O)c2ccccn2)cc1S(=O)(=O)N1CCOCC1, the inhibition falls from 22.5% to -33.7%.

Compared with N#Cc1c(-c2ccccc2)cc(-c2ccccc2)nc1SCc1nnc(-c2ccccc2)o1, CC1=Nc2ccccc2/C1=C\c1sc(Nc2ccc(C)cc2)nc1O is lower in inhibition: 12.9% for the first, 1.1% for the second.

First: CCCCn1c(=O)[nH]c(=O)c2c1nc(CN1C(=O)c3ccccc3S1(=O)=O)n2CCC
Second: CCCCn1c(CCC(=O)O)nc2c1c(=O)[nH]c(=O)n2CCC
The inhibition of the first is lower: -23.3% for the first, -15.7% for the second.

First: Oc1[nH]c(=S)sc1C=C1N=c2ccccc2=N1
Second: Cc1ccc(NC(=O)C(=O)NCc2ccccn2)cc1
The inhibition of the first is higher: -5.9% for the first, -47.6% for the second.

First: Cc1cccc(N2CCN(c3nc4nonc4nc3N3CCSCC3)CC2)n1
Second: Cc1ccc(S(=O)(=O)N2CCN(C(=O)c3sccc3-c3ccccc3)CC2)cc1
The inhibition of the first is higher: -22.4% for the first, -24.8% for the second.

First: Cc1[nH]nc2c1C(c1ccsc1)C(C#N)=C(N)O2 (centres undefined)
Second: CC(C)(C)c1[nH]nc2c1C(c1ccncc1)C(C#N)=C(N)O2 (centres undefined)
The inhibition of the first is higher: -7.7% for the first, -8.8% for the second.

With C=CCOc1ccccc1C(=O)/C=C1/C(=O)Nc2ccccc21 the inhibition was 37.3% (active).
In the case of O=CNCc1nc2ccccc2n1CCc1ccccc1, the inhibition is reported as 66% (active).
In the case of O=C(C#Cc1ccccc1)c1ccco1, the inhibition is reported as 72.9% (active).
In the case of CC(=O)c1c(CC(=O)O)[nH]n(-c2nc3ccccc3s2)c1=O, the inhibition is reported as 79.8% (active).
For CC1=NNC(=O)/C1=C\c1cn(-c2ccccc2)nc1-c1ccccc1, the inhibition was 64.7% (active).
In the case of CCCCS(=O)(=O)/C=C\C=C/S(=O)(=O)CCCC, the inhibition is reported as 97.7% (active).
In the case of CN(Cc1ccccc1F)c1nc(-c2cccs2)nc2ccccc12, the inhibition is reported as 67.9% (active).
For O=C(Cc1ccc(F)cc1)OCN1C(=O)c2ccccc2C1=O, the inhibition was 49.7% (active).
In the case of O=[N+]([O-])c1cc([N+](=O)[O-])c(Oc2ccc(Cl)c3cccnc23)cc1NN1CCCCC1, the inhibition is reported as 44.7% (active).
With COc1ccc(Cc2n[nH]c(=S)n2Cc2ccccc2)cc1Cl the inhibition was 44.7% (active).
In the case of CCCCn1c(=O)[nH]c(=O)c2c1nc(Cn1ncc(Cl)c(Cl)c1=O)n2CCC, the inhibition is reported as 85% (active).
For Oc1[nH]c(=S)sc1/C=C1\C(c2ccccc2)=Nc2ccccc21, the inhibition was 72.5% (active).
In the case of COc1ccc(C(=O)CSc2cc(C)nc(SCC(=O)c3ccc(C)cc3)n2)cc1, the inhibition is reported as 63.1% (active).
With CC(C)(C)c1[nH]nc2c1C(c1ccsc1)C(C#N)=C(N)O2 (centres undefined) the inhibition was 59.2% (active).

Source: PubChem BioAssay AID1578 (Sanford-Burnham Center for Chemical Genomics, 2009)
